FadD28 FP inh – inhibitors of FadD28 bisubstrate probe binding, primary screen, biochemical, fluorescence polarization, single point; Mycobacterium tuberculosis FadD28 fatty-acid-AMP ligase; inhibition, % at 12.5 µM; 360,000 tested, 0.22% active; in the data active = inhibition above about 8.5%, passing the limit was not always enough
Rv3671c inh – Rv3671c serine protease inhibitors, primary screen, biochemical, fluorescence polarization, M. tuberculosis H37Rv; inhibition, % at 5.96 µM; 320,000 tested, 0.048% active; AID 2606, 2010; in the data active = inhibition above about 38%;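 also: extracellular domain of Rv3671c used as enzyme; 0% = enzyme with DMSO and 100% = no enzyme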
GDH-TPI counter – GDH-TPI coupling enzyme inhibitors, primary screen, artefact control for M. tuberculosis FBA inhibitor project, biochemical, absorbance, full deck; AID 588335, 2011; inhibition, % at 4.8 µM; 360,000 tested, 1.2% active; GDH-TPI coupled enzyme counterscreen, NADH absorbance; in the data active = inhibition above about 30%;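 also: 0% = DMSO wells and 100% = wells lacking the enzyme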
UGM FP inh – M. tuberculosis UGM enzyme inhibitors, primary screen, biochemical, fluorescence polarization, single point; UDP-galactopyranose mutase (Mycobacterium tuberculosis (strain ATCC 25618 / H37Rv)), …; purified UGM, fluorescence polarization probe displacement; inhibition, % at 10 µM; 320,000 tested, 0.06% active; AID 504406, 2011; in the data active = inhibition above about 10%, passing the limit was not always enough
Mtb FBA inh – Mtb FBA enzyme inhibitors, primary screen, biochemical, fluorescence, strain H37Rv. Fructose-bisphosphate aldolase (Mycobacterium tuberculosis (strain ATCC 25618 / H37Rv)), …. purified M. tuberculosis FBA, fluorescence read-out. inhibition, % at 1 µM. 360,000 tested, 2.3% active; in the data active = inhibition above about 27%;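 also: 0% = vehicle and 100% = reference inhibitor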
Target sequence (P9WQA3 whole entry, looked up): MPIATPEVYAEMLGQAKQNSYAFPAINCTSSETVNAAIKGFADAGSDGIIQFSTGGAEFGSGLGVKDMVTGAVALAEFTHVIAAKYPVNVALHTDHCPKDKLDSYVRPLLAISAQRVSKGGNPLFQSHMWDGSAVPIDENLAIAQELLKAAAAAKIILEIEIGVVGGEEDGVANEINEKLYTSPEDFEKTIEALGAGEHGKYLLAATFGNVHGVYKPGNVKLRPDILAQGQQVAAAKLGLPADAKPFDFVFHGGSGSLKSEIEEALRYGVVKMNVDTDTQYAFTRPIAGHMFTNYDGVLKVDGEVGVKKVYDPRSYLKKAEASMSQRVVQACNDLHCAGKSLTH
Mtb hypoxia rep – PubChem AID 1159583; M. tuberculosis hypoxia-regulated fluorescent reporter, fluorescence; fluorescence inhibition, % (test concentration not listed); 300,000 tested, 0.1% active; in the data active = fluorescence inhibition mostly above about 23%, no sharp cut-off; inactive = mostly below about 17%
Numbers without * were called inactive; x = no result given; + = active, no number. Shown are actives, neighbours in structure and some others; about 3.5% of the full set was active somewhere.

SMILES | FadD28 FP inh | Rv3671c inh | GDH-TPI counter | UGM FP inh | Mtb FBA inh | Mtb hypoxia rep
CCC(=O)Nc1ccc(NC(=S)NC(=O)/C=C/c2ccco2)cc1 | -0.6 | 4.0 | 47.5* | 0.0 | -2.6 | -8.1
O=C(NN1C(=O)/C(=C/c2ccc(O)cc2)SC1=S)c1cccc(O)c1 | 19.1* | -55.1 | 7.1 | -16.0 | -12.8 | -0.6
C=CCSc1nnc(-c2cc3c(s2)-c2ccccc2CC3)o1 | -2.4 | -21.1 | 9.5 | -1.1 | + | x
Oc1ccc(C=NNC(=S)NC2CC3CCC2C3)cc1 (stereo not given) | x | x | x | x | x | 5.6
Cc1ccc2c(COC(=O)c3ccc(C)c(C)c3)cc(=O)oc2c1 | -0.2 | 4.7 | 2.2 | 0.6 | 1.5 | 0.9
CCCC(=O)Oc1ccc2c(C)cc(=O)oc2c1 | -3.1 | 1.9 | 4.7 | 0.4 | + | 3.5
Cc1nn(-c2ccc(N3CCOCC3)nn2)c(C)c1CCC(=O)N1CCN(C)CC1 | -3.5 | 1.1 | 8.1 | 0.6 | 1.7 | 75.2*
c1ccc(-n2cnc3ccccc32)nc1 | -0.7 | -2.9 | 4.5 | -3.4 | -0.3 | 13.3
COC(=O)NN=Cc1cc(C)n(-c2ccc(Br)cc2)c1C | x | x | x | x | x | 2.8
CC1=C(C#N)C(=O)NC(=O)/C1=C\c1ccc(-c2ccc(C)cc2[N+](=O)[O-])o1 | 4.2 | x | 2.9 | x | 0.9 | 0.5
CC1C2(C)OC(=N)C(C#N)(C(C)O2)C1(C#N)C#N (stereo not given) | 5.5 | 1.9 | 13.1 | 3.3 | 127.7* | -3.5
O=C(NCc1cccs1)c1cnc2sccn2c1=O | 0.5 | -5.5 | 45.1* | 1.6 | 1.6 | 1.0
O=C(O)COc1ccccc1/C=N/NC(=O)c1cc(-c2ccc(F)cc2)nc2ccccc12 | -3.6 | 0.3 | 51.2* | 2.0 | 4.6 | x
Cc1ccc(NC(=O)/C(C#N)=N/Nc2ccc(C(=O)O)cc2)c(C)c1 | -1.6 | 2.1 | 57.5* | 2.3 | -10.6 | x
Cc1ccc(C=NNC(=O)c2c[nH]c3ccccc23)s1 | x | x | x | x | x | 14.9
CC(=O)Nc1ccc(NC(=O)CC(C)=NNC(=O)C(=O)N2CCCC2)cc1 | x | x | x | x | x | 7.4
Cc1ccc(C(=O)OCC(=O)Nc2ccccc2Cl)c(O)c1 | -1.4 | 5.6 | 6.5 | -3.9 | 7.6 | 11.6
COc1ccc(/C=C/C(=O)NNc2cc(=O)n(C)c(=O)n2C)cc1OC | -2.4 | -18.3 | 33.5* | -1.3 | 11.5 | -5.0
CC(C)(C)C1COC(=O)CCCC=CCC(CC(=O)NCCO)C(=O)N1 (stereo not given) | x | x | x | x | x | 9.7
COc1cc(OC)c(/C=N/NC(N)=S)cc1Br | 0.5 | 3.8 | 34.7* | 0.8 | -0.6 | x
CC(=O)n1cc(C2C=C(C(=O)O)OC(OCCCCO)C2)c2ccccc21 (stereo not given) | x | x | x | x | x | 3.6
O=C(Nc1ccc(S(=O)(=O)NC2=NCCCCC2)cc1)c1cccs1 | -0.7 | -2.3 | 1.3 | 0.5 | -0.6 | 30.1*
CC(=O)c1ccc2c(c1)C1C(Cl)C(Sc3ccccc3[N+](=O)[O-])CC1C(C(=O)O)N2 (stereo not given) | 20.4* | 2.3 | 14.4 | -1.8 | -9.1 | 1.8
CC(=NNC(=O)c1ccn(C)n1)c1ccc(NC(=O)C2CCC2)cc1 | x | x | x | x | x | 10.8
CN(C)c1ccc2nc3c(=O)[nH]c(=O)nc-3n(CC(O)C(O)C(O)CO)c2c1 (stereo not given) | -8.6 | -392.1 | 6.7 | 61.0* | -11.9 | x
SMILES | FadD28 FP inh | Rv3671c inh | GDH-TPI counter | UGM FP inh | Mtb FBA inh | Mtb hypoxia rep
Cc1cccc(C)c1NC(=O)CNC(=O)CCCN1C(=O)c2cccc3cccc(c23)C1=O | -1.4 | -2.9 | 18.8 | 0.1 | 20.8 | 10.3
CCOCCCn1c(=NC(=O)c2cccs2)c(C#N)cc2c(=O)n3ccccc3nc21 | -2.6 | 2.1 | 10.3 | 15.9* | + | 14.5
Cn1c(=O)c2c(ncn2CCC(=O)NN=Cc2ccccc2)n(C)c1=O | x | x | x | x | x | 8.0
O=C1C=CN(Cc2ccccc2)C(c2ccccc2)C1 (stereo not given) | 0.2 | -3.8 | 35.4* | 3.6 | -3.4 | 23.8
C#CCOCCOCCOCCNc1nc(N2CCN(C(=O)C(C)n3cc(CCCN=C(N)N)nn3)CC2)nc(N2CCN(C(=O)C(C(C)O)n3cc(CCCCN)nn3)CC2)n1 (stereo not given) | x | x | x | x | x | 6.3
Brc1cc2c(cc1C=NNc1nc(N3CCCC3)nc(N3CCOCC3)n1)OCO2 | x | x | x | x | x | -1.8
COc1ccccc1C=NNC(=O)C(=O)NN=Cc1ccccc1OC | -2.8 | x | 34.5* | x | 3.2 | 8.3
COc1ccc(-c2sc3cc4c(cc3c2C#CCO)OCO4)cc1 | 3.6 | 2.5 | 2.5 | 1.6 | 9.6 | 10.2

Bioassay records as filed in PubChem.
